# HCV inh – inhibitors of hepatitis C virus infection; Huh7.5.1 HCVcc-Cre infection, luciferase reporter, 44 h; Potency, µM (titrated, usually from 41.8 µM), without a hit: at the highest dose activity change, negative = inhibition, most hits filed as inhibitors; 3.4% of 340,000 active; AID 651820; note: potency is the fitted concentration of half-maximal effect; % is set by controls: 0 for no effect and ±100 for the full control effect
#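 Reporter virus HCVcc-Cre (~0.5 moi) infects cells exposed to compound; seeding density 1,000 cells/well with 4 h settling beforehand. Luminescence, 15 sec read, taken 44 h post-infection following a 15 min RT substrate incubation.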
# Pf growth 48h – inhibits P. falciparum growth in the first generation, 48 h. Potency, µM (titrated, usually from 28.7 µM), for the others: at the top dose activity change, negative = inhibition, most hits filed as inhibitors. 5.9% of 310,000 active. P. falciparum luciferase growth in erythrocytes, 48 h; note: potency is the fitted concentration of half-maximal effect; % is set by controls: 0 for no effect and ±100 for the full control effect
#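 First compound was added to culture medium, then infected red cells at 0.1% parasitemia and 2% hematocrit (final). After incubation at 37 C under 5% CO2, luciferase detection reagent was dispensed and light output recorded.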
# Pf growth 96h – inhibits malaria parasite growth, 96 h; P. falciparum luciferase reporter growth, 96 h; Potency, µM (series often up to 28.7 µM), for inactives: at the highest dose activity change, negative = inhibition, usual class: inhibitors; 6.9% of 320,000 active; note: potency is the fitted concentration of half-maximal effect; % is set by controls: 0 for no effect and ±100 for the full control effect
#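 Two parasite generations (96 h, 37 C, 5% CO2) of compound exposure in infected erythrocytes (0.05% parasitemia, 2% hematocrit). Luciferase-reporter P. falciparum; decreased luminescence indicates inhibited growth, aimed at apicoplast-acting delayed death.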
# HCMV inh – blocks human cytomegalovirus replication; AID 1259415; activity change, negative = inhibition, % at 57.5 µM; 4.5% of 410,000 active; HFF cells, HCMV-luciferase reporter, 72 h; hits give low values; in the data active = activity change below about -60%; inconclusive = no clear call, values can overlap the other calls; inactive = above about -39%; note: % is set by controls: 0 for no effect and ±100 for the full control effect
#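 Two-dose cell screen: HFF monolayers treated with compounds and infected with luciferase-expressing HCMV at 1 PFU/cell, 72 h at 37C, then lysed for luciferase measurement.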
# HCV inh confirm – confirmation of hepatitis C virus inhibitors. HCVcc-Cre infectious virus cell assay, luciferase, inhibition. shares compounds with HCV inh. 78% of 640 active. Potency, µM (doses to about 41.8 µM), inactives show at the top dose activity, negative = inhibition, hits mostly inhibitors; note: potency is the fitted concentration of half-maximal effect; nearly all actives have a fitted effect of over 80% in size
# HCV cytotox – counter-screen for HCV inhibitors: host cell cytotoxicity; shares compounds with HCV inh; HCV host cell line cytotoxicity counterscreen; Potency, µM (series often up to 41.8 µM), for the others: top-dose activity change, negative = cytotoxicity, most hits filed as inhibitors; 22% of 640 active;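 note: potency is the fitted concentration of half-maximal effect; 44 h compound exposure; % is set by controls: 0 for no effect and ±100 for the full control effect; nearly all actives have a fitted effect of over 55% in size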
# * marks the source's active call; other numbers are inactive results; i = inactive; ? = inconclusive; . = no result given. Shown are actives, neighbours in structure and some others; about 13% of the full set was active somewhere. Unless noted, calls come from the whole dose curve; as a rule, active = well fitted curve in the direction sought with a large enough effect; inconclusive = small, poorly fitted or top-dose-only effect, or another doubt; inactive = no such curve, though single readings can be large; an effect the other way counts as inactive or inconclusive.
SMILES,HCV inh,Pf growth 48h,Pf growth 96h,HCMV inh,HCV inh confirm,HCV cytotox
Cc1c(C(=O)N2CCOCC2)oc2c1-c1nn(CC(=O)NCc3ccccc3)cc1CC2,.,.,.,-2.1,.,.
Cc1cc(=O)n(CC(=O)NCc2ccc(OC(C)C)cc2)c2c1c(C)nn2-c1cccc(F)c1,.,.,.,5.3,.,.
Cc1ccc(C(C)NC(=O)c2ccco2)cc1 (configuration not stated),6.31µM*,-15.6%,-7.7%,12.8,-24.4%,-10.2%
O=C(Nc1ccccc1N1CCCC1)c1cccc(-c2cc3ccccc3oc2=O)c1,?,?,?,41.0,.,.
COc1ccc([N+](=O)[O-])cc1NC(=O)C(C)Sc1nc(C)c(C)c(C)n1 (configuration not stated),5.62µM*,?,?,-6.8,12.5µM*,34.1%
Cn1c(=O)c2c(nc(SCC(=O)NCc3ccc4c(c3)OCO4)n2Cc2ccccc2)n(C)c1=O,2.3%,4.2%,-13.1%,-17.7,?,13.0%
Cc1nn(Cc2c(F)c(F)c(F)c(F)c2F)c(C)c1NC(=O)c1ccc(COc2ccc(F)cc2)o1,2µM*,?,?,?,14.1µM*,-23.2%
CS(=O)(=O)Nc1ccc(C(=O)NCCc2ccccc2)cc1,0.3%,193.7%,.,68.1,.,.
FC(F)(F)c1nc(-c2cccs2)ncc1-c1nnnn1-c1ccc(Cl)cc1,5.01µM*,.,22.6%,-60.5*,6.28µM*,-94.3%
Cn1c(=O)c2c(nc(SCC(=O)NCc3ccc4c(c3)OCO4)n2Cc2ccc(F)cc2)n(C)c1=O,?,13.1µM*,10.4µM*,-35.6,14.1µM*,25.8%
COC(=O)c1ccc2c(c1)C(C)(C)C(/C=C/c1ccc(O)cc1)=[N+]2C,2.24µM*,?,5.22µM*,-102.4*,4.99µM*,8.87µM*
CCCN(CCC)Cc1cc(=O)oc2ccccc12,.,.,.,-15.5,.,.
CCOc1cc(CNc2ccc(N3CCOCC3)cc2)cc(Br)c1OCC,?,?,?,-2.6,.,.
COC(=O)c1cc(NC(=O)c2cc3ccccc3o2)cc(C(=O)OC)c1,?,-2.8%,-15.9%,-17.2,.,.
O=C(CNS(=O)(=O)c1ccc(Cl)cc1)N1CCN(c2ccc(F)cc2)CC1,?,.,.,-10.0,.,.
COc1cc(C(=O)O/N=C(\N)c2ccc([N+](=O)[O-])cc2)cc(OC)c1OC,?,?,0.0%,0.3,?,26.1%
O=C(NC1CCS(=O)(=O)C1)/C(=C/c1ccco1)NC(=O)c1ccccc1 (configuration not stated),7.08µM*,29.6%,-26.1%,-25.5,0.1%,17.6%
CCOc1ccc(CCNC(=O)C2Cc3ccccc3N2C(=O)CC)cc1OCC (configuration not stated),.,.,.,2.2,.,.
COc1ccc(N=Nc2c(C)[nH]c3ccccc23)cc1,7.08µM*,.,.,14.0,19.9µM*,-6.2%
S=C(S)N1CCCC1,?,10.4µM*,?,-35.6,25µM*,28µM*
COc1ccc(CN2CCC(N(CCc3ccccc3)Cc3ccccc3)CC2)c(OC)c1,2.51µM*,?,135.6%,-99.3*,7.05µM*,?
CN(C)S(=O)(=O)N1CCC(Oc2cccc(C(=O)NC3CCCCCC3)c2)CC1,2.82µM*,?,?,-89.7*,4.45µM*,7.91µM*
CCOc1cccc2sc(N(CCCN(C)C)C(=O)c3ccc(S(=O)(=O)N(C)Cc4ccccc4)cc3)nc12,5.01µM*,?,0.0%,?,14.1µM*,-29.1%
CC1CCN(S(=O)(=O)c2ccc3c(c2)N(CC(=O)Nc2ccc(F)c(Cl)c2)C(=O)CO3)CC1,.,.,.,-10.0,.,.
CSc1nnc(-c2ccc(O)cc2)n1C,.,-3.3%,?,25.6,.,.
SMILES,HCV inh,Pf growth 48h,Pf growth 96h,HCMV inh,HCV inh confirm,HCV cytotox
COc1ccc(C(=O)Nc2cc(OC)cc3cccnc23)cc1,?,34.7%,26.6%,138.1,14.1µM*,4.5%
CCCc1cc2c(=O)c(-c3ccc4c(c3)OCCO4)c(C)oc2cc1OS(C)(=O)=O,2.24µM*,?,?,?,11.2µM*,-33.0%
CCCCN(C(C)=O)c1ccc2c(c1)C1CC2CCN1C(=O)OCc1ccccc1 (configuration not stated),3.55µM*,.,.,?,3.96µM*,7.91µM*
COc1ccc(CNC(=O)c2ccc3c(=O)n4c(nc3c2)CCCCC4)cc1OC,?,?,?,-74.5*,7.91µM*,?
S=C(NCCCN1CCOCC1)N1CCN(c2nc(-c3ccc(Cl)cc3)cs2)CC1,3.16µM*,9.6%,10.5%,-90.9*,7.05µM*,28µM*
CC(NC(=O)c1ccco1)C(=O)O (configuration not stated),5.7%,31.6%,43.0%,11.2,.,.
COc1ccc(-c2nc(-c3ccccc3OC)no2)cc1OC,?,3.5%,-1.2%,30.9,22.3µM*,5.1%
Cc1ccccc1C(=O)NC1(C(F)(F)F)C(=O)Nc2c1c(=O)[nH]c(=O)n2-c1ccc(F)cc1 (configuration not stated),.,.,.,22.6,.,.
COc1ccc(/C=N\NC(=O)c2ccccc2Br)cc1COc1c(F)c(F)cc(F)c1F,5.01µM*,35.2%,11.4%,-81.1*,4.45µM*,22.3µM*
CCCCc1nn2c(=O)cc(COC(=O)COc3ccc(C)cc3)nc2s1,.,.,.,-4.0,.,.
COc1ccc2c(c1)CCC(=O)C(C)CCO2 (configuration not stated),.,.,.,4.2,.,.
Cc1c(NC(=O)c2cc3c(s2)-c2ccccc2OC3)cccc1[N+](=O)[O-],?,-11.5%,0.0%,?,6.28µM*,-3.9%
COc1cc(/C=C2/C(=O)CNC2=O)ccc1O,12.8%,i,5.0%,56.6,.,.
O=c1[nH]c(SCc2cccc(Cl)c2)nc2c1CCC2,.,.,.,-3.8,.,.
CCOc1ccc(Br)cc1S(=O)(=O)N1CCCN(C)CC1,?,-28.5%,-36.9%,16.0,.,.
Cc1ccc(S(=O)(=O)N2CCC(=O)N(CCOCc3ccc(C(F)(F)F)cc3)CC2)cc1,?,-21.8%,?,?,2.23µM*,?
COc1ccc(C(=O)NC2CCN(S(=O)(=O)c3ccc(F)cc3)CC2)cc1,-9.3%,10.5%,?,0.7,.,.
Clc1ccc2c(NCc3ccccc3)ccnc2c1,5.62µM*,?,?,-73.6*,9.95µM*,?
COc1cc(Cl)c(NS(=O)(=O)c2ccc(-c3coc(C)n3)cc2)c(OC)c1,.,.,.,-26.2,.,.
COc1ccc(Cn2cnc3c(NS(C)(=O)=O)c(C)c(C)cc32)cc1,3.16µM*,?,?,98.1,0.0112µM*,5.2%
